Data as given in PubChem BioAssay.
Some of the results follow. Results filed as inconclusive are left out. Active and inactive are the calls of the source.

Columns and labels:
[1] = molecular target: Solute carrier family 12 member 5 (Homo sapiens) (UniProt Q9H2X9); test: KCC2 modulators in sodium-free buffer, confirmation, cell-based, HEK293 KCC2, thallium flux, secondary assay (AID 1713;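 active means thallium flux slope above the same plate's solvent-only control mean plus 3 SD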); conditions: FluoZin2 fluorescence, at 10 µM, stronger effect = higher value
[2] = molecular target: Solute carrier family 12 member 5 (Homo sapiens) (UniProt Q9H2X9); test: KCC2 modulators without ouabain present, confirmation, cell-based, HEK293 KCC2, thallium flux, FluoZin2, secondary assay 2 (AID 1715); conditions: HEK293-KCC2, thallium flux FluoZin2 fluorescence; at 10 µM; actives lie on both sides; F/F0 rise rate, 10–20 s post-thallium;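 further: raw slope with 0.1% DMSO as baseline and bumetanide as block control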
[3] = native HEK Tl+ uptake effects, second counter-screen – HEK cells, counterscreen 2, counter-screen for KCC2 modulator project, confirmation (AID 1718;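 active means thallium flux slope above the same plate's solvent-control mean plus 3 SD in both duplicate wells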;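 further: run without ouabain in cells lacking the KCC2 cotransporter; slope of fluorescence scaled to its starting value between 10 and 20 s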); conditions: HEK293 parental, thallium flux FluoZin-2 fluorescence slope; at 10 µM
[4] = inhibitors of TNFa-induced NFkB p65 translocation, primary screen, imaging, HUVEC, MLSMR starter and 10KST1 sets (AID 438;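 active means inhibition above 20% together with a positive visual image hit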;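 further: compound added about 3h40 before a 20 min TNFalpha stimulation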;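 on inhibition: signal is the nuclear over cytoplasmic p65 intensity ratio per well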); conditions: HUVEC TNFa-induced p65 nuclear translocation; cell count: measured here: nuclei count (cytotoxicity indicator), at 2.08 µM; inhibition: at 2 µM, stronger effect = higher value, 0% TNFa-plus-vehicle, 100% no-TNFa wells
[5] = inhibitors of mutant huntingtin aggregation, primary screen, imaging, exon1htt(103Q)mCFP cells, high-content imaging (AID 483;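 active means visual image review flags a hit and inhibition of aggregation exceeds 20%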;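 further: compound exposure lasted 3 days before fixation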;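 on nuclei count: percent of the per-plate median nuclei count of sample wells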); conditions: exon1htt(103Q)mCFP cell line, aggregate imaging, at 2 µM; inhibition of aggregation: stronger effect = higher value; nuclei count: measured here: cell count, toxicity
[6] = inhibitors of E-selectin induction by TNFa, primary screen, imaging, HUVEC, immunofluorescence, MLSMR starter and 10KST1 sets (AID 487;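 active means visually confirmed hit in the image check and inhibition above 20%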;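 on inhibition: signal is fraction of cell area covered by stained E-selectin grains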;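 on nuclei count: 100% = median nuclei count of all wells on the same plate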); conditions: HUVEC TNFalpha-induced E-selectin immunofluorescence imaging, at 2 µM; inhibition: stronger effect = higher value; nuclei count: measured here: cell number, toxicity
[7] = DUSP6 inhibitors restoring Erk phosphorylation by chemical complementation, primary imaging in DUSP6-transfected HeLa (AID 609;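 active means compounds giving at least 50% inhibition in the cell-based MKP-3 phosphatase rescue imaging test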;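 on inhibition: phospho-Erk level distribution per well compared with pooled transfected vehicle control wells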); conditions: HeLa MKP-3 transfected, phospho-Erk imaging KS statistic, at 10 µM, cells stimulated with TPA for 15 min
[8] = molecular target: Dual specificity protein phosphatase 6 (Homo sapiens) (UniProt Q16828); test: as above; conditions: HeLa MKP-3 transfected, phospho-Erk imaging KS statistic; at 10 µM; stronger effect = higher value; cells stimulated with TPA for 15 min
[9] = molecular target: Voltage-gated potassium channel subunit beta-2 (Rattus norvegicus) (UniProt P62483); test: KvBeta enzyme negative modulators, primary screen, biochemical, NADPH fluorescence (AID 622;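 active means fluorescence slope higher than the sample average by over 3 SD, cut at about -0.22 in these data, passing the limit was not always enough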;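 further: slope of raw intensity against log time taken from 70 to 1610 s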); conditions: recombinant KvBeta, 4-cyanobenzaldehyde reduction, at 10 µM, stronger effect = higher value
[10] = molecular target: Voltage-gated potassium channel subunit beta-2 (Rattus norvegicus) (UniProt P62483); test: KvBeta positive modulators, primary screen, biochemical, NADPH fluorescence (AID 623;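 active means NADPH fluorescence slope more negative than the mean of all samples by about 3 SD, 99.7% confidence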;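 further: fluorescence intensity change per second fitted from 20 to 320 s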); conditions: Recombinant KvBeta, NADPH fluorescence decrease slope, 10 min; at 10 µM; stronger effect = lower value
[11] = molecular target: Alpha-2C adrenergic receptor (Homo sapiens) (UniProt P18825); test: modulators of alpha2C/GIRK thallium flux, primary screen, cell-based, HEK293 alpha2C/GIRK1/2 (AID 624;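 active means fluorescence slope after compound addition differing from the mean of all screened samples at 99.7% confidence, in either direction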;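 further: slope of fluorescence ratio to pre-addition baseline per second over 15 to 24 s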); conditions: thallium flux BTC fluorescence, at 10 µM, actives lie on both sides
[12] = inhibitors of Chlamydomonas gravitaxis, primary screen, whole organism, Chlamydomonas reinhardtii, WT vs cilia-less mutant, absorbance, 96-well (AID 463189;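 active means inhibition at or above 50% relative to wild type and mutant plate controls; inactive means inhibition below 50%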;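 further: 0% = wild type cc124 cells in DMSO and 100% = ciliumless bld1 mutant cells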); conditions: OD600 absorbance, 2 days, at 10 µM, stronger effect = higher value
[13] = inhibitors of Sendai virus-induced IRF3 signaling, primary screen, TLR/RLR signaling modifier project, cell-based, Sendai virus stimulus, luciferase, 10K MLSCN set (AID 602276;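 active means inhibition at or above 50% at 10 µM; inactive means inhibition below 50%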;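 further: firefly luciferase from ISG56 promoter only with Renilla not read in this screen; 0% = Sendai virus plus DMSO and 100% = medium plus DMSO without virus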); conditions: HEK293 RL24 IRF3 luciferase reporter, at 10 µM, stronger effect = higher value
[14] = inhibitors of poly I:C-induced TLR3 signaling, primary screen, cell-based, poly I:C stimulus, luciferase, 10K MLSCN set (AID 602277;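 active means inhibition of the reporter signal at or above 50%; inactive means inhibition below 50%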); conditions: HEK293-TLR3 RL24 IRF3 luciferase reporter, at 10 µM, stronger effect = higher value
PubChem AID 1714 = conditions: HEK293-KCC2 + bumetanide/ouabain, thallium flux FluoZin2; at 10 µM; stronger effect = higher value
[15] = thallium flux modulation in parental HEK cells, confirmation, counter-screen for KCC2 modulator project, cell-based, counterscreen 1 (AID 1716;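 active means thallium flux rate significantly above the same plate's solvent-only control wells, beyond their mean plus 3 SD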); conditions: HEK293 parental cells, thallium flux FluoZin2, ouabain; at 10 µM; baseline-ratio fluorescence slope, 10–20 s after thallium
[16] = molecular target: Solute carrier family 12 member 5 (Homo sapiens) (UniProt Q9H2X9); test: KCC2 inhibitors and activators, ouabain retest, confirmation, HEK-KCC2 cells (AID 1717;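 active means thallium flux slope beyond 3 SD from same-plate DMSO control mean in most replicates, usually higher, sometimes lower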;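 further: slope of initial-normalized fluorescence between seconds 10 and 20 after thallium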); conditions: HEK293-KCC2, thallium flux FluoZin2 fluorescence, at 10 µM, bidirectional: low = inhibitor, high = activator
[17] = inhibitors of larval lipid processing in zebrafish, primary screen, whole organism, PED6 fluorescence, gall bladder and intestine (AID 686;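 active means a full or partial loss of lipid-probe fluorescence in the fish gall bladder, intestine or both, judged by eye; inactive means no fluorescence loss, or compound toxic to the fish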;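 further: larvae 5 to 7 days old with five fish per well; signal comes from phospholipase A2 cleavage of quenched PED6 carried via bile; overnight exposure to compound and PED6 before scoring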); conditions: Zebrafish larvae PED6 lipid processing, fluorescence scoring; screened at 20 µM (by protocol)
[18] = molecular target: Muscarinic acetylcholine receptor M4 (Homo sapiens) (UniProt P08173); test: compounds altering M4/GIRK thallium flux, either direction, primary screen, M4 allosteric agonist project, cell-based, HEK293 M4/GIRK, BTC-AM (AID 625;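 active means fluorescence slope after compound addition differing from the mean of all tested samples at 99.7% confidence, mostly higher but some lower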;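 further: thallium influx through GIRK channels coupled to M4 in HEK293 cells with BTC-AM dye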); conditions: at 10 µM, actives lie on both sides
[19] = measured here: cell density z-score
[20] = measured here: nuclear c-Myc green intensity z-score
[21] = measured here: nuclear pErk red intensity z-score, stronger effect = higher value

Sequence of Solute carrier family 12 member 5 (Homo sapiens) (Q9H2X9 whole entry, looked up): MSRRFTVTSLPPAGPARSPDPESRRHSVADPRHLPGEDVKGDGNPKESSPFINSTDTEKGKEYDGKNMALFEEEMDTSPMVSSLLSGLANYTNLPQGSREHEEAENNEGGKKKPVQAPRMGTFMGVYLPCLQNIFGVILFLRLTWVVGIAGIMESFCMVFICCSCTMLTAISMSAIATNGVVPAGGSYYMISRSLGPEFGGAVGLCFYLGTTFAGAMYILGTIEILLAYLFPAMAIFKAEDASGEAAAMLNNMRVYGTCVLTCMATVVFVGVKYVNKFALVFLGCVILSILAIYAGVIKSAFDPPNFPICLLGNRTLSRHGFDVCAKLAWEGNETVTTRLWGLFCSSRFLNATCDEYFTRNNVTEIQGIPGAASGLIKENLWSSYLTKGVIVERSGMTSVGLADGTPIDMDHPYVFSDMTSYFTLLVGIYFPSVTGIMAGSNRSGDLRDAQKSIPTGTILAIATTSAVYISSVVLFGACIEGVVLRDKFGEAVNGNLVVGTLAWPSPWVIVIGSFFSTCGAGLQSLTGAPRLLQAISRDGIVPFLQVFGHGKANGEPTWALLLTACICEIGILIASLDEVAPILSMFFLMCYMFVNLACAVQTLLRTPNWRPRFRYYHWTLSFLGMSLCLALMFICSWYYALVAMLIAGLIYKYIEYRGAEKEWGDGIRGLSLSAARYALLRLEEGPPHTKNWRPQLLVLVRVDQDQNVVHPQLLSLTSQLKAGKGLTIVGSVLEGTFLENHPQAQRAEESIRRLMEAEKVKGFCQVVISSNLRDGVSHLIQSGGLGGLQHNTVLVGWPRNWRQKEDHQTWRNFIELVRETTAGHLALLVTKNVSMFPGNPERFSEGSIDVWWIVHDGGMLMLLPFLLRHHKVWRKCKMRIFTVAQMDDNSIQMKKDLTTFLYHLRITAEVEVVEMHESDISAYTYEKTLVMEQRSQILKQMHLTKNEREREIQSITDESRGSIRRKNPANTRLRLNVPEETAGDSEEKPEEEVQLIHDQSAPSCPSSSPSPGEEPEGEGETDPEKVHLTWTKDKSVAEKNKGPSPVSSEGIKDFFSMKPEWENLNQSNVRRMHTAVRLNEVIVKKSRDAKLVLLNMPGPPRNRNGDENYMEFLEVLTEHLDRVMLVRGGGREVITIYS
Sequence of Alpha-2C adrenergic receptor (Homo sapiens) (P18825 whole entry, looked up): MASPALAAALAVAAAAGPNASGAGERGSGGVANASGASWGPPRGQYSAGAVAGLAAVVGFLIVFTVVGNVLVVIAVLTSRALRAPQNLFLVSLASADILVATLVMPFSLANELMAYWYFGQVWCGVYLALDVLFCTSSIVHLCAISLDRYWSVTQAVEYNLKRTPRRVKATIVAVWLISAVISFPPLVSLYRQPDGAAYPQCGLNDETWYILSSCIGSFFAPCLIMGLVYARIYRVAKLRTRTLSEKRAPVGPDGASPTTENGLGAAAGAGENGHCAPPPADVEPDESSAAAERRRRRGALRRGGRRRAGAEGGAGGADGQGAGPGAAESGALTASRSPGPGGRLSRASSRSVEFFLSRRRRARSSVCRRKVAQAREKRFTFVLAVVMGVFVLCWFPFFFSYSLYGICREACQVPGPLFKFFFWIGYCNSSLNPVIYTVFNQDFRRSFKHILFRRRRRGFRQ
Sequence of Dual specificity protein phosphatase 6 (Homo sapiens) (Q16828 whole entry, looked up): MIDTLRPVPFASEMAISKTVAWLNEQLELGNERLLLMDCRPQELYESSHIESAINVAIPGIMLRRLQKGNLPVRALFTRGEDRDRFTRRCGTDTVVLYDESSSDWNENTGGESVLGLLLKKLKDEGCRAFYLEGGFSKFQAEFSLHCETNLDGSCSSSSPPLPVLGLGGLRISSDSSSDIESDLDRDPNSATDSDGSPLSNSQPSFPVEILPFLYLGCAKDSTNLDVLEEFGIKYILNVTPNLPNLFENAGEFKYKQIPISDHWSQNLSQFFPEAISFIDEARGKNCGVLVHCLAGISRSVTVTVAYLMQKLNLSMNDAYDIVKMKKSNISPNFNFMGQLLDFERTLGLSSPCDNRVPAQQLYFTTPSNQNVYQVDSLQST
Sequence of Voltage-gated potassium channel subunit beta-2 (Rattus norvegicus) (P62483 whole entry, looked up): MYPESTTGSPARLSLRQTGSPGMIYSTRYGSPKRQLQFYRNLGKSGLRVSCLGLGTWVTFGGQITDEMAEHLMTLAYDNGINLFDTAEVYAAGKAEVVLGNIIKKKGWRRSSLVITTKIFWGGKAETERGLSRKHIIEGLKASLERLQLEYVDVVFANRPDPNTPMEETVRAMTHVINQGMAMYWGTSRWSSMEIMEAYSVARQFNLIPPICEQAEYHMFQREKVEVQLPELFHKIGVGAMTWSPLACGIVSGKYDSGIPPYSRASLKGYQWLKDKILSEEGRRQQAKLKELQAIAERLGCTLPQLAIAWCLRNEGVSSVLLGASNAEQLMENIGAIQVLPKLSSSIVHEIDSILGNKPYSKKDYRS
Sequence of Muscarinic acetylcholine receptor M4 (Homo sapiens) (P08173 whole entry, looked up): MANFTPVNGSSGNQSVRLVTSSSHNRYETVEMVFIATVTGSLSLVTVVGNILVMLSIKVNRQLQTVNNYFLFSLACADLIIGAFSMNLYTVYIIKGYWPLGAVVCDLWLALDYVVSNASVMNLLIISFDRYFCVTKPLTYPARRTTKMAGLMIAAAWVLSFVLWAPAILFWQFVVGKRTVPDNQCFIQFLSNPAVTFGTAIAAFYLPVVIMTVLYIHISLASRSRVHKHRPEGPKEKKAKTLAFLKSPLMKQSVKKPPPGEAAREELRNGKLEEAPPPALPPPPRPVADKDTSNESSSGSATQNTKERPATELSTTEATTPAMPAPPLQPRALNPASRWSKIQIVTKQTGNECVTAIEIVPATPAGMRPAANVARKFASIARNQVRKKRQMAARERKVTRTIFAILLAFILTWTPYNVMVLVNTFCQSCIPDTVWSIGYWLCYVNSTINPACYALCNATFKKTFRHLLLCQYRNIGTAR

With COc1ccc(Cl)cc1S(=O)(=O)Nc1cccc(C(=O)O)c1 the normalised thallium flux (F/F0 slope) [1] was 0.00707 (inactive), the normalized thallium flux [2] was 0.0299 (inactive) and the thallium flux slope [3] was 0.0107 (inactive).

For Cc1cc(=O)oc2c(CN3CCN(C)CC3)c(O)c(Cl)cc12, the cell count [4] was 494, the inhibition [4] was -13.9% (inactive) and the inhibition of aggregation [5] was 0.1% (inactive). The nuclei count [5] was 101%, the inhibition [6] was -17.2% (inactive) and the nuclei count [6] was 105%. For the same compound, the z-score [7, 19] was -0.81, the z-score [7, 20] was -0.0591 and the z-score [7, 21] was -0.654. For the same compound, the inhibition [8] was 1.48% (inactive), the fluorescence slope [9] was -0.0297 (active) and the NADPH fluorescence slope [10] was 2e-05 (inactive). For the same compound, the slope [11] was 0.00763 (inactive), the inhibition [12] was -9.73% (inactive) and the inhibition [13] was 14.9% (inactive). The inhibition [14] was 17.6% (inactive).

With CCCCC(=O)O[C@H]1CC[C@H]2[C@@H]3CCc4cc(O)ccc4[C@H]3CC[C@]12C the cell count [4] was 524, the inhibition [4] was -3.1% (inactive) and the inhibition of aggregation [5] was 7% (inactive). The nuclei count [5] was 88.9%, the inhibition [6] was -104% (inactive) and the nuclei count [6] was 131%. For the same compound, the z-score [7, 19] was -0.577, the z-score [7, 20] was -1.69 and the z-score [7, 21] was -0.657. The inhibition [8] was -0.828% (inactive), the fluorescence slope [9] was -0.453 (inactive) and the NADPH fluorescence slope [10] was -3e-05 (inactive). The slope [11] was 0.00721 (inactive), the inhibition [12] was 22.7% (inactive) and the inhibition [13] was 16.8% (inactive). The inhibition [14] was 40.4% (inactive).

For Cc1oc2nc(SCCCC(=O)NCCCO)nc(N)c2c1C, the cell count [4] was 507, the inhibition [4] was -4.5% (inactive) and the inhibition of aggregation [5] was 21.9% (inactive). The nuclei count [5] was 90.5%, the inhibition [6] was -109% (inactive) and the nuclei count [6] was 116%. It also gave a z-score [7, 19] of 0.495, a z-score [7, 20] of 0.376 and a z-score [7, 21] of -1.33. For the same compound, the inhibition [8] was 3.56% (inactive), the fluorescence slope [9] was -0.522 (inactive) and the NADPH fluorescence slope [10] was -1.7e-05 (inactive). The slope [11] was 0.00668 (inactive), the inhibition [12] was 0.255% (inactive) and the inhibition [13] was 12.9% (inactive). The inhibition [14] was 12.8% (inactive).

In the case of CCC(CC)NC(=O)CSc1nnc(-c2c[nH]c3ccccc23)o1, the normalized thallium flux (PubChem AID 1714) is reported as 0.00461 (inactive), the normalized thallium flux [2] is reported as 0.0248 (active) and the thallium flux rate (normalised fluorescence) [15] is reported as 0.00757 (inactive). For the same compound, the thallium flux slope [3] was 0.0106 (inactive).

With CC(C)(C)c1ccc(C(=O)NCC(=O)OCN2C(=O)c3ccccc3C2=O)cc1 the normalized thallium flux (PubChem AID 1714) was 0.00471 (inactive), the normalized thallium flux [2] was 0.031 (inactive) and the thallium flux rate (normalised fluorescence) [15] was 0.00756 (inactive). For the same compound, the raw Tl+ flux slope (below DMSO = inhibition, above = activation) [16] was 0.0171 (inactive) and the thallium flux slope [3] was 0.0105 (inactive).

For C[C@@H](C(=O)Nc1ccc2ccccc2c1)[C@@H]1C[C@@]1(C)[C@@H](NC(=O)c1cccnc1)c1ccccc1, the normalised thallium flux (F/F0 slope) [1] was 0.00785 (inactive), the normalized thallium flux [2] was 0.0226 (active) and the thallium flux rate (normalised fluorescence) [15] was 0.00775 (inactive). For the same compound, the raw Tl+ flux slope (below DMSO = inhibition, above = activation) [16] was 0.0135 (active) and the thallium flux slope [3] was 0.0098 (inactive).

For C/C(=C\C(=O)c1ccc(Br)cc1)N1CCCCC1, the normalized thallium flux (PubChem AID 1714) was 0.0396 (active), the normalized thallium flux [2] was 0.0283 (inactive) and the thallium flux rate (normalised fluorescence) [15] was 0.0152 (active). The thallium flux slope [3] was 0.0111 (active).

In the case of CCCC(=O)N1c2ccccc2NC2=C(C(=O)CCC2)C1c1ccc(F)cc1 (centres undefined), the cell count [4] is reported as 593, the inhibition [4] is reported as -9.6% (inactive) and the inhibition of aggregation [5] is reported as 3.9% (inactive). The nuclei count [5] was 124%, the inhibition [6] was -94.4% (inactive) and the nuclei count [6] was 123%. The fluorescence slope [9] was -0.574 (inactive), the NADPH fluorescence slope [10] was -1.5e-05 (inactive) and the slope [11] was 0.0063 (inactive). For the same compound, the normalised thallium flux (F/F0 slope) [1] was 0.0086 (inactive), the normalized thallium flux [2] was 0.0312 (inactive) and the thallium flux rate (normalised fluorescence) [15] was 0.0072 (inactive). The raw Tl+ flux slope (below DMSO = inhibition, above = activation) [16] was 0.0212 (inactive), the inhibition [13] was 8.4% (inactive) and the inhibition [14] was 23.4% (inactive).

In the case of C=CCn1c(=S)[nH]c2nc3c(cc2c1=O)COC(C)(C)C3, the cell count [4] is reported as 590, the inhibition [4] is reported as -2.3% (inactive) and the inhibition of aggregation [5] is reported as 0.9% (inactive). For the same compound, the nuclei count [5] was 109%, the inhibition [6] was -9.4% (inactive) and the nuclei count [6] was 134%. The z-score [7, 19] was 1.01, the z-score [7, 20] was 0.551 and the z-score [7, 21] was -1.17. The inhibition [8] was 3.66% (inactive), the fluorescence slope [9] was -0.495 (inactive) and the NADPH fluorescence slope [10] was -0.00014 (inactive). The slope [11] was 0.00772 (inactive), the outcome [17] was “inactive” and the normalized thallium flux (PubChem AID 1714) was 0.0176 (active). For the same compound, the normalized thallium flux [2] was 0.0337 (inactive), the thallium flux slope [3] was 0.0123 (inactive) and the inhibition [12] was -8.98% (inactive). The inhibition [13] was 14.5% (inactive) and the inhibition [14] was -0.984% (inactive).

With O=C(O)CS/C(=C\c1ccc(F)cc1)c1nc2ccccc2s1 the normalised thallium flux (F/F0 slope) [1] was 0.0153 (inactive), the thallium flux rate (normalised fluorescence) [15] was 0.00592 (active) and the raw Tl+ flux slope (below DMSO = inhibition, above = activation) [16] was 0.011 (active).

In the case of Cc1cccc(N(CC(O)CN(C)C)S(=O)(=O)c2ccccc2)c1 (centres undefined), the cell count [4] is reported as 660, the inhibition [4] is reported as -8.8% (inactive) and the inhibition [6] is reported as -9.3% (inactive). It also gave a nuclei count [6] of 177%, a z-score [7, 19] of 0.811 and a z-score [7, 20] of 0.15. For the same compound, the z-score [7, 21] was 0.694, the inhibition [8] was 1.42% (inactive) and the fluorescence slope [9] was -0.413 (inactive). The NADPH fluorescence slope [10] was -6e-05 (inactive), the fluorescence slope [18] was 0.00446 (inactive) and the outcome [17] was “inactive”. The normalised thallium flux (F/F0 slope) [1] was 0.00903 (inactive), the normalized thallium flux [2] was 0.0335 (inactive) and the thallium flux rate (normalised fluorescence) [15] was 0.00768 (inactive). For the same compound, the raw Tl+ flux slope (below DMSO = inhibition, above = activation) [16] was 0.0203 (inactive), the thallium flux slope [3] was 0.0103 (inactive) and the inhibition [12] was 30.7% (inactive).

With Cc1sc2ncnc(Sc3nc4ccccc4s3)c2c1C the normalised thallium flux (F/F0 slope) [1] was 0.0102 (inactive), the normalized thallium flux [2] was 0.0292 (inactive) and the thallium flux rate (normalised fluorescence) [15] was 0.00801 (inactive). The thallium flux slope [3] was 0.0107 (inactive).

In the case of O=C(CSc1cccc2cccnc12)N/N=C/c1cccnc1, the normalized thallium flux (PubChem AID 1714) is reported as 0.0504 (active), the normalized thallium flux [2] is reported as 0.0285 (inactive) and the thallium flux rate (normalised fluorescence) [15] is reported as 0.0251 (active). For the same compound, the raw Tl+ flux slope (below DMSO = inhibition, above = activation) [16] was 0.0449 (active) and the thallium flux slope [3] was 0.0116 (active).
